Among all 340,000 compounds or so, about 3,300 (0.97%) were called active.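 How the source made its calls: active means inhibition above the mean over all tested compounds plus 3 SD (cut at about 30% in these data); inactive means the rest.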 The entries come from a sample that favours actives as a whole.
Biological target: Platelet-activating factor acetylhydrolase 2, cytoplasmic (Homo sapiens) (UniProt Q99487)
Experiment: inhibition of cytoplasmic PAF acetylhydrolase 2 – biochemical, fluorescence polarization, human, primary screen (AID 492956);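 further: inhibitors block probe labeling of enzyme so polarization drops; 0% = enzyme with DMSO and 100% = wells lacking PAFAH2 protein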
Conditions: recombinant PAFAH2, FP-rhodamine activity probe, at 3.39 µM, active compounds read high

| Structure (SMILES) | inhibition |
| --- | --- |
| C#CC(C)(C)NC(=O)c1cnc(-c2ccccc2)nc1-c1ccccc1 | -1.01% (inactive) |
| Cc1ccc(S(=O)(=O)N(NC2=NS(=O)(=O)c3ccccc32)C(=O)c2ccccc2)cc1 | -5.48% (inactive) |
| COc1ccc(C(=O)OCC(=O)NCCCc2ccccc2)cc1OC | 55.4% (active) |
| COc1ccccc1CSc1ncc(-c2ccc([N+](=O)[O-])cc2)[nH]1 | 12% (inactive) |
| COc1cccc(C(=O)n2ccc(-c3cccs3)n2)c1 | 31.8% (active) |
| CCOc1ccc(CCNC(=O)C2=C(C)C(=O)OC23CCC(C)CC3)cc1OCC (stereo not given) | 5.73% (inactive) |
| CC(C)(C)c1ccc(Cn2nnc3c(=O)[nH]c(C4CCCN(C(=O)c5ccco5)C4)nc32)cc1 (stereo not given) | -1.16% (inactive) |
| CC(=O)c1c(C)[nH]c(C(=O)OCC(=O)NCCC(C)C)c1C | 30.4% (active) |
| COc1ccc(/C=N/N(C)C2=NS(=O)(=O)c3ccccc32)cc1OC | 31.8% (active) |
| Cc1noc(/C=C/c2ccco2)c1S(=O)(=O)N1CCC(C(=O)N2CCc3ccccc32)CC1 | -7.75% (inactive) |
| Cc1cc(NC(=O)COc2ccc([N+](=O)[O-])cc2)no1 | -0.25% (inactive) |
| COCc1c(C(=O)OCC(=O)Nc2ccc(OC(F)F)cc2)oc2ccccc12 | 30.5% (active) |
| CCCCCNC(=O)C1c2ccccc2Oc2ccccc21 | -0.79% (inactive) |
| Cc1cnc(NC(=O)C2CCCC2)s1 | 1.44% (inactive) |
| Cc1ccc(C(=O)OCC(=O)N2CCCCCC2)cc1S(=O)(=O)N1CCOCC1 | 10.7% (inactive) |
| O=C(Cc1ccc(S(=O)(=O)N2CCOCC2)s1)NCCC(c1ccccc1)c1ccccc1 | 3.55% (inactive) |
| COc1ccccc1C(=O)OCC(=O)Nc1cccc(S(=O)(=O)NC2=NCCCCC2)c1 | 12.3% (inactive) |
| COc1ccc(C(=O)Nc2cccc(/C=C(/CCC(=O)O)c3nc4ccccc4s3)c2)cc1 | -4.68% (inactive) |
| O=C(Nc1cc(S(=O)(=O)Nc2ccc(Cl)cc2)ccc1O)c1ccc(F)cc1F | 61.9% (active) |
| O=C1C2C3C=CC(C3)C2C(=O)N1c1ncc([N+](=O)[O-])s1 (stereo not given) | 3.52% (inactive) |
| COc1ccc(S(=O)(=O)N2CCOCC2)cc1NC(=O)c1ccc(OCC(C)C)c(OC)c1 | 4.28% (inactive) |
| CCn1c(SCC(=O)N/N=C/c2ccncc2)nc2ccccc21 | 14.4% (inactive) |
| Cc1cc(NC(=O)COC(=O)c2ccc(F)c(S(=O)(=O)N3CCOCC3)c2)no1 | 8.91% (inactive) |
| Cc1ccc(-n2ncc3c(=O)n(-c4ccc(C)c(C)c4)c(-c4ccco4)nc32)cc1 | -1.39% (inactive) |

| Structure (SMILES) | inhibition |
| --- | --- |
| CCOC(=O)C(=CNNc1ccsc1C(=O)OC)C(=O)OCC | -1.37% (inactive) |
| C/C=C/C(=O)OCC(=O)Nc1ccc(F)cc1Cl | 26% (inactive) |
| COc1cc(OC)c2c(-c3cccc(-c4cccc(N)c4)c3)cc(=O)oc2c1 | 4.97% (inactive) |
| Cc1ccc(C)c(C(=O)COC(=O)Cn2[nH]c(=O)c3ccccc3c2=O)c1 | -1.71% (inactive) |
| COCc1c(C(=O)OCc2c(C)noc2C)oc2ccccc12 | -5.34% (inactive) |
| O=C(C[C@@H]1C/C=C\CCC(=O)OC[C@@H]2CCCN2C1=O)NCCO | 15.7% (inactive) |
| CSCCC(NC(=O)c1ccco1)C(=O)OCC(=O)Nc1ncc(Cl)c(C)c1Cl (stereo not given) | 0.63% (inactive) |
| O=C(Nc1ccc(C2CC2(Cl)Cl)cc1)c1cccc([N+](=O)[O-])c1 (stereo not given) | -4.09% (inactive) |
| CCOc1ccc(OCC)c(NC(=O)C(NS(=O)(=O)c2ccc3c(c2)oc(=O)n3C)C(C)C)c1 (stereo not given) | -6.23% (inactive) |
| COc1cc2c(cc1NC(=O)COC(=O)/C=C/c1ccccc1)oc1ccccc12 | 1.23% (inactive) |
| C[C@@H]1CC[C@]2(O[C@@H](CCO)C[C@H](O)[C@H]2O)O1 | -8.93% (inactive) |
| O=C(OCC(=O)N1CCN(C(=O)c2ccco2)CC1)c1ccccc1Cc1ccccc1 | 10.9% (inactive) |
| Cc1cnc(C(=O)OCC(=O)NCCCc2ccccc2)cn1 | 4.7% (inactive) |
| C/C(=N\NC(=O)c1ccc(C)cc1)C1C(=O)c2ccccc2C1=O | 14.8% (inactive) |
| N/C(=N\OS(=O)(=O)c1cccc([N+](=O)[O-])c1)c1ccncc1 | -0.37% (inactive) |
| Cc1[nH]c(C)c(S(=O)(=O)N2CCN(c3cccc(C(F)(F)F)c3)CC2)c1C(=O)N1CCCCC1 | 8.89% (inactive) |
| CCC(C)(C)c1ccc(Oc2ccc(NC(=O)COC(=O)C3=COCCO3)cc2)cc1 | 55.4% (active) |
| O=S(=O)(NC1CC1)c1ccc(Cl)cc1 | 6.44% (inactive) |
| O=C(NC1=CC(=O)c2ccccc2C1=O)c1ccccc1 | 45.2% (active) |
| O=C(Cc1ccc([N+](=O)[O-])cc1)Nc1ccc(C(=O)N2CCOCC2)cc1 | 1.43% (inactive) |
| CCCCCN1CC(O)=C(c2nc(-c3ccc(Cl)cc3)cs2)C1=N | -0.6% (inactive) |
| Cc1cccc(C(=O)OCC(=O)Nc2sc3c(c2C#N)CCC3)c1 | 3.15% (inactive) |
| O=c1[nH]n(-c2ccc([N+](=O)[O-])cc2)c(=O)c2ccccc12 | 32.5% (active) |
| COc1ccc(C(=O)C2CCCN(C(=O)c3cnsn3)C2)c(C)c1 (stereo not given) | -5.08% (inactive) |

| Structure (SMILES) | inhibition |
| --- | --- |
| O=C(NC(=O)c1ccccc1N1CCCCC1)Nc1ccc(Br)cc1 | -2.91% (inactive) |
| CC(OC(=O)c1ccc(S(=O)(=O)N2CCOCC2)cc1)c1ccccc1 (stereo not given) | 2.29% (inactive) |
| O=c1cc(O)c(-c2cccc(C(F)(F)F)c2)c(Cl)[nH]1 | -1.33% (inactive) |
| O=C(COC(=O)c1ccc2c(c1)OCCO2)NCc1ccccc1Cl | 85.4% (active) |
| CC(OC(=O)CNC(=O)c1ccco1)C(=O)Nc1ccc(Cl)cn1 (stereo not given) | -0.78% (inactive) |
| C=CCN(CC=C)C(=O)COC(=O)c1n[nH]c2ccccc12 | 3.36% (inactive) |
| CCOc1ccc2c(c1)cc(CN(C(=O)CC)C1CCCCC1)c1nnnn12 | 9.13% (inactive) |
| Cc1ccc(-c2nn(-c3ccc(F)cc3)cc2C(=O)NCC(c2cccs2)N2CCOCC2)cc1 (stereo not given) | 3.21% (inactive) |
| O=C(COC(=O)/C=C/c1cccc(Cl)c1)NCc1cccs1 | 37% (active) |
| CCc1cccc(C)c1NC(=O)COC(=O)CC1CCCC1 | 68.3% (active) |
| Cc1cc(C(=O)NNC(=O)CCC2CCCCC2)c(C)o1 | 4.96% (inactive) |
| O=C(COC(=O)c1ccccc1SCC(=O)N1CCCC1)Nc1ccccc1OC(F)F | 49.4% (active) |
| O=C1C(Cl)=C(Oc2ccccc2)C(=O)c2ccccc21 | 43.1% (active) |
| Cc1cc(C(=O)N/N=C/c2ccc(O)c([N+](=O)[O-])c2)c(C)n1-c1ccc(F)cc1 | 15.3% (inactive) |
| CC(=O)Nc1ccc(SC[C@H](Cc2ccccc2)N2CC[C@@H](C)CCC2=O)cc1 | 1.61% (inactive) |
| Cc1cc(=O)oc2c3c(cc(OCC(=O)NCCC(=O)N[C@@H](C)C(=O)O)c12)OC(C)(C)CC3 | 6.3% (inactive) |
| O=C(COC(=O)c1ccc(O)cc1O)NNC(=O)c1cccs1 | 6.29% (inactive) |
| O=C(COC(=O)/C=C/c1cccs1)NC1CCCCC1 | 80.5% (active) |
| O=[N+]([O-])c1ccc(C=Nc2ccc(Cl)cc2Cl)s1 | 63.8% (active) |
| c1ccc(CSc2nnc(-c3ccco3)c(-c3ccco3)n2)cc1 | 57% (active) |
| C=CCC(NCCCO)c1cccc(OC)c1OC (stereo not given) | 5.85% (inactive) |
| C=CCn1cnc2scc(-c3ccccc3)c2c1=O | -1.85% (inactive) |
| COc1ccc(C(=O)OCC(=O)c2ccc(Cl)s2)c(OC)c1OC | 65.5% (active) |
| Cc1cc(OCCCC(=O)Nc2cc(S(=O)(=O)N3CCOCC3)ccc2N2CCOCC2)ccc1Cl | 8.81% (inactive) |

| Structure (SMILES) | inhibition |
| --- | --- |
| CCN(C(=O)COC(=O)c1sccc1C)c1c(N)n(Cc2ccccc2)c(=O)[nH]c1=O | -2.58% (inactive) |
| O=C(OCC(=O)N1CCCCC1)c1ccc(OC(F)(F)F)cc1 | 5.16% (inactive) |
| COCCNC(=O)NC(=O)COC(=O)C1(c2ccc(Cl)cc2)CC1 | 13% (inactive) |
| CCCCn1c(O)c(N=NC(=O)Cn2c(C(F)(F)F)nc3ccccc32)c2ccccc21 | -3.07% (inactive) |
| N#Cc1ccc(C(=O)OCC(=O)NC(=O)NC2CCCCC2)cc1 | 6.68% (inactive) |
| Cc1cc(C(=O)OCC(=O)Nc2ccccc2Cl)c(C)o1 | 45.1% (active) |
| Cc1ccc(-n2nc(N)c3c(=O)oc(N(C)C)nc32)cc1 | 55.9% (active) |
| CC(C)C(=O)NCC(c1cccs1)S(=O)(=O)c1ccc(F)cc1 (stereo not given) | -6.08% (inactive) |
| O=C(COC(=O)c1cccs1)Nc1ccccc1Cl | 73.2% (active) |
| COc1ccccc1NC(=O)N(O)C1(C#N)CCCCC1 | 17.2% (inactive) |
| COc1cc(C2C(C(=O)c3sc(C)nc3C)=C(O)C(=O)N2CCN(C)C)cc(OC)c1OC (stereo not given) | 2.01% (inactive) |
| COc1cccc(NC(=O)CN(C)C(=O)/C=C/c2cn(-c3ccccc3)nc2-c2cccs2)c1 | -54.5% (inactive) |
| COc1ccc(C(=O)ON=C2c3ccccc3-c3ccccc32)cc1OC | 72.8% (active) |
| Cc1ccc(NC(=O)COC(=O)C2C3CC4OC(=O)C2C4C3)cc1Cl (stereo not given) | 88.2% (active) |
| CC(=O)Nc1ccccc1OC(=O)N1CCOCC1 | 7.14% (inactive) |
| Cc1ccc2[nH]c(=O)c(CN3CCCCC3)c(-c3ccccc3)c2c1 | 6.01% (inactive) |
| C=CCn1c(=S)[nH]c2nc3c(cc2c1=O)COC(C)(C)C3 | 6.59% (inactive) |
| Oc1ccccc1C1=NN(c2ccccc2)C(c2ccccc2)C1 (stereo not given) | 2.45% (inactive) |
| S=c1nc2ccccc2c2nc(-c3cccnc3)[nH]n12 | 6.52% (inactive) |
| Cn1c(NC(=O)c2ccco2)c(-c2ccccc2Cl)c(=O)c2ccccc21 | -1.9% (inactive) |
| COc1cc(CCC(=O)OCC(=O)Nc2cccc(S(N)(=O)=O)c2)cc(OC)c1OC | 8.16% (inactive) |
| CCC(C)NC(=O)C1CCCN(C(=O)NC2CCCCC2)C1 (stereo not given) | 10.5% (inactive) |
| COc1ccccc1CNC(=O)COC(=O)CNS(=O)(=O)c1ccc(NC(C)=O)cc1 | -2.61% (inactive) |
